CHT PAM: human CHT allosteric activation; Q9GZV3; CHT-expressing cells, membrane potential dye, choline EC20; active compounds read high; LV-AA mutant CHT in HEK293 cells; B-score at 10 µM; hit rate 0.49% among 310,000; AID 488977;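 active = initial fluorescence not abnormally high and integrated response B-score, plate-corrected, over 3 SD above library mean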
Target sequence (Q9GZV3 whole entry, looked up): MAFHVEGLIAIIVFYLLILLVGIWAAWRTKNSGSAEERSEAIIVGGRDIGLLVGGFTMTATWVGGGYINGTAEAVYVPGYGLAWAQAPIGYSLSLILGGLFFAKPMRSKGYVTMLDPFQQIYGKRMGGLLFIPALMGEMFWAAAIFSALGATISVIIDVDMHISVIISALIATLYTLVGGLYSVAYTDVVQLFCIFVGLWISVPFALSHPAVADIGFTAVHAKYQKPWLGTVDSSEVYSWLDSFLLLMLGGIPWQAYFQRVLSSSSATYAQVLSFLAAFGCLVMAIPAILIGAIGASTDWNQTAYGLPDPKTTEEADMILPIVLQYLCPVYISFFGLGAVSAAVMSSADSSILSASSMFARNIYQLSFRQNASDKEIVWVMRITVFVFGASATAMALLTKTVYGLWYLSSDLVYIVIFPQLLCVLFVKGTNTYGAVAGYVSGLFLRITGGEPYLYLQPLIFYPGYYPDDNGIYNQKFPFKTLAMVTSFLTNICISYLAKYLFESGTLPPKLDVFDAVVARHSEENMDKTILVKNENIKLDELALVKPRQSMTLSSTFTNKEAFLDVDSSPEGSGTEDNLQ
Bfl-1 A1 inh: inhibitors of the anti-apoptotic protein A1, read as caspase activation; MEF A1-2A-BIM cells, Caspase-Glo 3/7 luminescence, 3 h; percent of clofoctol response, vehicle zero; caspase activation, % (no concentration beside the values); hit rate 0.066% among 330,000; AID 2462;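 active = over half of replicate activation scores above 10%, or exactly half above 10 with the replicate mean above 10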
NALP3 yeast inh: inhibitors of NALP3 inflammasome in yeast. hit rate 0.39% among 330,000. AID 2825. Yeast reconstituted NLRP3/ASC/caspase-1, beta-gal luminescence, 24 h. inhibition, % at 10 µM;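 active = inhibition of 50% or more; inactive = inhibition below 50%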;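 also: plate controls were induced DMSO wells for no effect and uninduced yeast grown without galactose for full effect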
CHT block: human CHT choline transport inhibition. Q9GZV3. CHT-expressing cells, membrane potential dye, choline response; active compounds read low. B-score at 10 µM. hit rate 0.86% among 310,000. AID 488975;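 active = B-score over 3 SD under the library average, and starting fluorescence ratio not unusually high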;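 also: choline stimulus applied at its EC90 after an EC20 pre-addition; B-score computed on integrated fluorescence ratio after choline addition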
Mot1-301 SUMO: inhibitors of SUMOylation pathway: yeast Mot1-301 growth rescue | growth rescue, % at 18.8 µM | S. cerevisiae Mot1-301 growth rescue, ATP luminescence, 38.5C; percent above DMSO median, 100 means doubled | hit rate 1% among 320,000;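 active = every valid replicate shows activation above 250% relative to neutral control wells; inactive = the rest, any valid replicate at or below 250%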;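 also: OY570 slx delta 5 strain wells were the positive control but not used for scaling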
NALP1 inh: blocks the NALP1 inflammasome reconstituted in yeast; AID 2071; inhibition, % at 10 µM; S. cerevisiae NALP1/ASC/caspase-1 growth, X-gal OD620, 72 h; hit rate 0.61% among 280,000; in the data active = inhibition mostly above about 24%, no sharp cut-off; inactive = mostly below about 32%
Mot1 SUMO dose: SUMO pathway inhibitors in yeast Mot1-301 growth; shares compounds with Mot1-301 SUMO; S. cerevisiae Mot1-301 galactose growth, ATP luminescence, 24 h; -100 = growth of slx-deleted rescue strain; growth activity, percent, % at 42 µM; 2,300 tested, under 10 active; AID 493004;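 active = Signal drops as the depositor expects, and the fitted half-maximal dose is no more than ten times the top valid tested dose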;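 also: more negative values mean stronger growth rescue toward the control strain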
* = called active by the depositor. Shown are actives, neighbours in structure and some others; about 3% of the full set was active somewhere.

What do the screens show for `CCc1c(C2(O)CCCCC2)[nH]c2ccc(C(F)(F)F)cc12`?
CHT PAM: inactive; Bfl-1 A1 inh: 1; NALP3 yeast inh: 25; CHT block: inactive; Mot1-301 SUMO: -30; NALP1 inh: 19

How did COC(=O)[C@]1(C)N[C@H](CN(C)S(=O)(=O)c2ccccc2)[C@@H]2C(=O)N(Cc3ccccc3)C(=O)[C@@H]21 do in these assays?
Bfl-1 A1 inh: 0; NALP3 yeast inh: 4; Mot1-301 SUMO: -5

Results for CC(C)n1c(SCC(=O)N2CCN(C(=O)c3ccco3)CC2)nc2c1c(=O)n(C)c(=O)n2C ?
CHT PAM: inactive; Bfl-1 A1 inh: 0; NALP3 yeast inh: 9; CHT block: inactive; Mot1-301 SUMO: -7

How did Nc1nnnn1CC(=O)N/N=C/c1cccs1 do in these assays?
CHT PAM: inactive; Bfl-1 A1 inh: 0; NALP3 yeast inh: 23; CHT block: inactive; Mot1-301 SUMO: 627*; NALP1 inh: 6; Mot1 SUMO dose: 0

How did Cc1ccc(C(C(=O)NC2CCCCC2)N(CCC(C)C)C(=O)CNC(=O)c2ccco2)o1 (centres undefined) do in these assays?
CHT PAM: inactive; Bfl-1 A1 inh: 0; NALP3 yeast inh: 14; CHT block: inactive; Mot1-301 SUMO: active; NALP1 inh: 2; Mot1 SUMO dose: -1

Results for COCCN(C(=O)c1csnn1)C(C(=O)NC1CCCCC1)c1ccccc1 (centres undefined) ?
CHT PAM: inactive; Bfl-1 A1 inh: 0; NALP3 yeast inh: -5; CHT block: inactive; Mot1-301 SUMO: 441*; NALP1 inh: 8; Mot1 SUMO dose: 1

What do the screens show for `CCCCC(=O)NCCc1ccc(S(N)(=O)=O)cc1`?
CHT PAM: inactive; Bfl-1 A1 inh: 1; NALP3 yeast inh: -4; CHT block: inactive; Mot1-301 SUMO: active; NALP1 inh: -6; Mot1 SUMO dose: 0

Results for Cc1ccc(-c2nc(-c3cccnc3)sc2CC(=O)O)cc1 ?
CHT PAM: inactive; Bfl-1 A1 inh: -1; NALP3 yeast inh: 13; CHT block: inactive; Mot1-301 SUMO: 885*; NALP1 inh: -8; Mot1 SUMO dose: 0

What do the screens show for `CN(CCOc1ccc(Cl)cc1)CC(=O)Nc1ccc(OC(F)F)cc1`?
CHT PAM: inactive; Bfl-1 A1 inh: 1; NALP3 yeast inh: 38; CHT block: inactive; Mot1-301 SUMO: 403*; NALP1 inh: 12; Mot1 SUMO dose: -1

What do the screens show for `O=c1oc2cc(S(=O)(=O)NCCCO)ccc2c2ccc(S(=O)(=O)NCCCO)cc12`?
CHT PAM: inactive; Bfl-1 A1 inh: 2; NALP3 yeast inh: 8; CHT block: inactive; Mot1-301 SUMO: 461*; NALP1 inh: 5; Mot1 SUMO dose: 0

Results for COc1cc(C(=O)NCCOc2ccccc2)cc(OC)c1OC ?
CHT PAM: inactive; Bfl-1 A1 inh: 0; NALP3 yeast inh: -7; CHT block: inactive; Mot1-301 SUMO: -3; NALP1 inh: 9

What do the screens show for `CCOC(=O)N1CCC(N2C(=O)c3ccc(C(=O)Nc4cccc(OC)c4)cc3C2=O)CC1`?
CHT PAM: inactive; Bfl-1 A1 inh: -2; NALP3 yeast inh: 2; CHT block: inactive; Mot1-301 SUMO: 28; NALP1 inh: 4

How did O=C(CCl)c1ccc2c(c1)CCN2C(=O)C1CCCCC1 do in these assays?
CHT PAM: inactive; Bfl-1 A1 inh: 0; NALP3 yeast inh: -26; CHT block: inactive; Mot1-301 SUMO: -8; NALP1 inh: -12

What do the screens show for `CN(C)N=Nc1ccc(-c2cn(Cc3ccccc3)cn2)cc1`?
CHT PAM: inactive; Bfl-1 A1 inh: 0; NALP3 yeast inh: 40; CHT block: inactive; Mot1-301 SUMO: 19; NALP1 inh: 18

What do the screens show for `CCCCNC(=O)CCc1nc2cccnc2n1Cc1ccccc1`?
CHT PAM: inactive; Bfl-1 A1 inh: 0; NALP3 yeast inh: 9; CHT block: inactive; Mot1-301 SUMO: -16; NALP1 inh: 8

Results for CCN1C(=O)N(c2ccc(Cl)cc2)C(C)=CC1(C)C ?
CHT PAM: inactive; Bfl-1 A1 inh: 0; NALP3 yeast inh: 1; CHT block: inactive; Mot1-301 SUMO: 837*; NALP1 inh: 27; Mot1 SUMO dose: 0

Screening results from PubChem BioAssay.
